Measured values taken from the supplement of paper PMC8975748.
Counter-ions that a name gives are not always drawn.

These molecules were tested on Saccharomyces cerevisiae BY4741 SeMeCo community (assay: z-score of subpopulation abundance vs DMSO median, subpopulation auxotrophic for HLM; higher = larger share of this subpopulation than in DMSO controls). Conditions: 10 µM; 24 h; SM minimal medium; subpopulation (auxotrophy): HLM.
Outline: (§1)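 Cells of a Saccharomyces cerevisiae BY4741 community, carrying four plasmids that each restored one auxotrophy and encoded a distinct fluorescent protein, were pre-grown overnight to OD600 1.0 and diluted to 0.3. A 70 µl volume was added to 384-well plates acoustically predosed with library drugs (10 µM final) and grown 24 h in minimal SM medium. After paraformaldehyde fixation, automated confocal microscopy was used, with single-auxotroph fluorescent strains for thresholds and autofluorescence correction. The abundance of each subpopulation was scored as a z-score against the vehicle-well median.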

Row | Structure (SMILES) | z-score of subpopulation abundance
1 | Cc1onc(-c2ccccc2)c1-c1ccc(S(N)(=O)=O)cc1 [Valdecoxib] | -0.74
2 | COc1ccc(Cc2cnc(N)nc2N)cc1OC [Diaveridine] | -0.26
3 | CC1(C)[C@H](C(=O)O)N2C(=O)C[C@H]2S1(=O)=O [Sulbactam sodium] | -0.2
4 | CCc1cc(C(N)=S)ccn1 [Ethionamide] | -0.28
5 | O=C(O)c1cc(=O)c2c(OCC(O)COc3cccc4oc(C(=O)O)cc(=O)c34)cccc2o1 [Disodium Cromoglycate] | -0.04
6 | Clc1ccc(C(Cn2ccnc2)OCc2c(Cl)cccc2Cl)c(Cl)c1 (centres undefined) [Isoconazole nitrate] | 13.3
7 | CCCCCCCCN=C(N)NC(N)=NCc1ccc(Cl)c(Cl)c1 [Olanexidine Hydrochloride semihydrate] | 72.9
8 | Nc1nc(N)nc(-c2cc(Cl)ccc2Cl)n1 [Irsogladine] | -0.41
9 | NC(=O)c1ncn([C@@H]2O[C@H](CO)[C@@H](O)[C@H]2O)n1 [Ribavirin] | -0.6
10 | CC1(C)S[C@@H]2[C@H](NC(=O)[C@H](N)c3ccccc3)C(=O)N2[C@H]1C(=O)OCOC(=O)[C@@H]1N2C(=O)C[C@H]2S(=O)(=O)C1(C)C [Sultamicillin] | 1.63
11 | CN1C2CCCC1CC(NC(=O)c1nn(C)c3ccccc13)C2 (centres undefined) [Granisetron] | -0.1
12 | CCC[C@@H]1C[C@@H](C(=O)N[C@@H]([C@H]2O[C@H](SC)[C@H](O)[C@@H](O)[C@H]2O)[C@@H](C)O)N(C)C1 [Lincomycin HCl] | -0.77
13 | CCc1c2c(nc3ccc(OC(=O)N4CCC(N5CCCCC5)CC4)cc13)-c1cc3c(c(=O)n1C2)COC(=O)[C@]3(O)CC [Irinotecan HCl Trihydrate] | 0.91
14 | Cc1[nH]c(=O)c(C#N)cc1-c1ccncc1 [Milrinone] | -0.75
15 | C[C@@H](O)[C@H]1C(=O)N2C(C(=O)O)=C(S[C@@H]3CN[C@H](C(=O)Nc4cccc(C(=O)O)c4)C3)[C@H](C)[C@H]12 [Ertapenem sodium] | -0.62
16 | CN(C)CCc1c[nH]c2ccc(C[C@H]3COC(=O)N3)cc12 [Zolmitriptan] | -0.12
17 | Clc1ccc(C(Cn2ccnc2)OCc2ccsc2Cl)c(Cl)c1 (centres undefined) [Tioconazole] | 20
18 | CN1CCOC(c2ccccc2)c2ccccc2C1 (centres undefined) [Nefopam HCl] | -0.41
19 | C[C@]1(Cn2ccnn2)[C@H](C(=O)O)N2C(=O)C[C@H]2S1(=O)=O [Tazobactam] | -0.56

These molecules were tested on Saccharomyces cerevisiae BY4741 SeMeCo community (assay: z-score of subpopulation abundance vs DMSO median, subpopulation auxotrophic for HUM; higher = larger share of this subpopulation than in DMSO controls). Conditions: 10 µM; 24 h; SM minimal medium; subpopulation (auxotrophy): HUM.
Outline: as §1

Row | Structure (SMILES) | z-score of subpopulation abundance
20 | NC(=O)N1c2ccccc2CC(=O)c2ccccc21 [Oxcarbazepine] | 0.19
21 | CC(=O)OCC1=C(C(=O)O)N2C(=O)[C@@H](NC(=O)CSc3ccncc3)[C@H]2SC1 [Cephapirin Benzathine] | 0.27
22 | COc1ccc(C[C@H](N)C(=O)N[C@H]2[C@@H](O)[C@H](n3cnc4c(N(C)C)ncnc43)O[C@@H]2CO)cc1 [Puromycin 2HCl] | 0.39
23 | OCc1ccccc1O[C@@H]1O[C@H](CO)[C@@H](O)[C@H](O)[C@H]1O [Salicin] | -0.09
24 | O=C(CCCN1CCC(O)(c2ccc(Cl)cc2)CC1)c1ccc(F)cc1 [Haloperidol] | -0.8
25 | COc1cc(O)c(C(=O)Nc2nc(C(=O)NCCN(C(C)C)C(C)C)cs2)cc1OC [Acotiamide] | 0.93
26 | CC(=O)OCC(CCn1cnc2cnc(N)nc21)COC(C)=O [Famciclovir] | -0.82
27 | O=C(c1ccccc1)c1ccc2n1CCC2C(=O)O (centres undefined) [Ketorolac] | -0.93
28 | CC[C@H]1OC(=O)[C@H](C)[C@@H](O[C@H]2C[C@@](C)(OC)[C@@H](O)[C@H](C)O2)[C@H](C)[C@@H](O[C@@H]2O[C@H](C)C[C@H](N(C)C)[C@H]2O)[C@](C)(O)C[C@@H](C)[C@@H]2N[C@@H](COCCOC)O[C@H]([C@H]2C)[C@]1(C)O [Dirithromycin] | -0.1
29 | C#CCC(Cc1cnc2nc(N)nc(N)c2n1)c1ccc(C(=O)N[C@@H](CCC(=O)O)C(=O)O)cc1 (some centres undefined) [Pralatrexate] | -2.23
30 | NNc1nncc2ccccc12 [Hydralazine HCl] | -0.64
31 | COc1cccc2c1C(=O)c1c(O)c3c(c(O)c1C2=O)CC(O)(C(=O)CO)CC3OC1CC(N)C(O)C(C)O1 (centres undefined) [Doxorubicin (Adriamycin) HCl] | 2.39
32 | CCN1CCCC1CNC(=O)c1cc(S(N)(=O)=O)ccc1OC (centres undefined) [Sulpiride] | -0.68
33 | CCCCC(F)(F)[C@@]1(O)CC[C@H]2[C@@H](CC(=O)[C@@H]2CCCCCCC(=O)O)O1 [Lubiprostone] | -1.08
34 | CCCN[C@H]1CCc2nc(N)sc2C1 [Pramipexole] | 0.71
35 | Cc1c(Nc2ncccc2C(=O)O)cccc1C(F)(F)F [Flunixin Meglumin] | 0.12
36 | COc1ccc2[nH]c([S+]([O-])Cc3ncc(C)c(OC)c3C)nc2c1 (centres undefined) [Omeprazole Sodium] | -0.81
37 | CO[C@H]1C[C@@H]2CC[C@@H](C)[C@@](O)(O2)C(=O)C(=O)N2CCCC[C@H]2C(=O)O[C@H]([C@H](C)C[C@@H]2CC[C@@H](OP(C)(C)=O)[C@H](OC)C2)CC(=O)[C@H](C)/C=C(\C)[C@@H](O)[C@@H](OC)C(=O)[C@H](C)C[C@H](C)/C=C/C=C/C=C/1C [Ridaforolimus (Deforolimus, MK-8669)] | 29.1
38 | C#C[C@]1(OC(C)=O)CC[C@H]2[C@@H]3CCC4=C[C@@H](OC(C)=O)CC[C@@H]4[C@H]3CC[C@@]21C [Ethynodiol diacetate] | -0.26
39 | Cc1ccccc1C(OCCN(C)C)c1ccccc1 (centres undefined) [Orphenadrine Citrate] | -0.13

Row | Structure (SMILES) | z-score of subpopulation abundance
40 | CCOc1cc(N)c([N+](=O)[O-])cc1C(=O)NC1CCN(CC2CC=CCC2)CC1 (centres undefined) [Cinitapride Hydrogen Tartrate] | 1.26
41 | Cc1onc(-c2ccccc2)c1-c1ccc(S(N)(=O)=O)cc1 [Valdecoxib] | -0.83
42 | COc1ccc(Cc2cnc(N)nc2N)cc1OC [Diaveridine] | 0.18
43 | CC1(C)[C@H](C(=O)O)N2C(=O)C[C@H]2S1(=O)=O [Sulbactam sodium] | 1.25
44 | CCc1cc(C(N)=S)ccn1 [Ethionamide] | -0.25
45 | O=C(O)c1cc(=O)c2c(OCC(O)COc3cccc4oc(C(=O)O)cc(=O)c34)cccc2o1 [Disodium Cromoglycate] | -0.62
46 | Clc1ccc(C(Cn2ccnc2)OCc2c(Cl)cccc2Cl)c(Cl)c1 (centres undefined) [Isoconazole nitrate] | 4.65
47 | CCCCCCCCN=C(N)NC(N)=NCc1ccc(Cl)c(Cl)c1 [Olanexidine Hydrochloride semihydrate] | 34.7
48 | Nc1nc(N)nc(-c2cc(Cl)ccc2Cl)n1 [Irsogladine] | -1.16
49 | NC(=O)c1ncn([C@@H]2O[C@H](CO)[C@@H](O)[C@H]2O)n1 [Ribavirin] | 0.49
50 | CC1(C)S[C@@H]2[C@H](NC(=O)[C@H](N)c3ccccc3)C(=O)N2[C@H]1C(=O)OCOC(=O)[C@@H]1N2C(=O)C[C@H]2S(=O)(=O)C1(C)C [Sultamicillin] | 1.4
51 | CN1C2CCCC1CC(NC(=O)c1nn(C)c3ccccc13)C2 (centres undefined) [Granisetron] | 0.05
52 | CCC[C@@H]1C[C@@H](C(=O)N[C@@H]([C@H]2O[C@H](SC)[C@H](O)[C@@H](O)[C@H]2O)[C@@H](C)O)N(C)C1 [Lincomycin HCl] | 0.3
53 | CCc1c2c(nc3ccc(OC(=O)N4CCC(N5CCCCC5)CC4)cc13)-c1cc3c(c(=O)n1C2)COC(=O)[C@]3(O)CC [Irinotecan HCl Trihydrate] | 0.52
54 | Cc1[nH]c(=O)c(C#N)cc1-c1ccncc1 [Milrinone] | -1.04
55 | C[C@@H](O)[C@H]1C(=O)N2C(C(=O)O)=C(S[C@@H]3CN[C@H](C(=O)Nc4cccc(C(=O)O)c4)C3)[C@H](C)[C@H]12 [Ertapenem sodium] | 0
56 | CN(C)CCc1c[nH]c2ccc(C[C@H]3COC(=O)N3)cc12 [Zolmitriptan] | -0.45
57 | Clc1ccc(C(Cn2ccnc2)OCc2ccsc2Cl)c(Cl)c1 (centres undefined) [Tioconazole] | 3.39
58 | CN1CCOC(c2ccccc2)c2ccccc2C1 (centres undefined) [Nefopam HCl] | -0.51
59 | C[C@]1(Cn2ccnn2)[C@H](C(=O)O)N2C(=O)C[C@H]2S1(=O)=O [Tazobactam] | -0.01
